# GPR151 activ: activators of human GPR151. activation, % at 11.2 µM. AID 1508602. hit rate 1% among 650,000. PathHunter beta-arrestin GPR151 cells, luminescence; in the data active = activation above about 4.9%;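 also: 0% = median of compound wells and 100% = cells with positive control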
# Target sequence (Q8TDV0 whole entry, looked up): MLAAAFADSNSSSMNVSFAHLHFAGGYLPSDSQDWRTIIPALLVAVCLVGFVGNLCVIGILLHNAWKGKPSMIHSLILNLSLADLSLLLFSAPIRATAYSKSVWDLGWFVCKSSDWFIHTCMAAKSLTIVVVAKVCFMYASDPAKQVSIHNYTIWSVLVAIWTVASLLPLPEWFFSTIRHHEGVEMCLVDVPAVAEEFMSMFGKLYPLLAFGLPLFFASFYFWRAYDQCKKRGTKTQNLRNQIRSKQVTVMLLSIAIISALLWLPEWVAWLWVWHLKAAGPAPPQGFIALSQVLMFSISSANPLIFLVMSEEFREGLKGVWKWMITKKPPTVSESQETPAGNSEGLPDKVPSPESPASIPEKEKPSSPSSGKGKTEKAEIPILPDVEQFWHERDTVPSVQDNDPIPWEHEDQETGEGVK
# MITF inh: blocks human microphthalmia-associated transcription factor; AlphaScreen MITF homodimerization, bead proximity signal; O75030; hit rate 0.91% among 650,000; AID 1259374; inhibition, % at 2.6 µM; in the data active = inhibition above about 50%;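 also: 0% = vehicle wells with protein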
# FBW7 activator: activators of human E3 ligase FBW7 | Q969H0 | AlphaScreen FBW7–phospho-cyclin E peptide binding, activator screen | normalized activity (activation), % at 26.1 µM | hit rate 0.13% among 650,000 | AID 1259310; in the data active = normalized activity above about 1.9%;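 also: purified mutant Fbw7 with reduced substrate affinity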
# TEAD-YAP block: TEAD-YAP interaction inhibition. HEK-TIYL cells, TEAD-Gal4/YAP UAS-luciferase luminescence. inhibition, % at 9.12 µM. hit rate 1.4% among 640,000. AID 1259422; in the data active = inhibition above about 32%;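 also: 0% = median of test compound wells and 100% = reference inhibitor wells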
# The depositor's hits bear a star; i = inactive; ! = not active in a repeat. Sampled rows, rich in hits. Any-hit rate of the full collection: about 3.5%.
SMILES,GPR151 activ,MITF inh,FBW7 activator,TEAD-YAP block
CCCOc1ccc(-c2cn3ccccc3n2)cc1,-8.0,0.5,0.0,79.0*
c1cn(-c2ccc(Nc3nc(Nc4ccc(N5CCOCC5)cc4)c4[nH]cnc4n3)cc2)cn1,1.1,5.4,-0.1,51.4*
CCCNc1nc(Nc2ccncc2)nc2c1ncn2-c1ccccc1,-1.6,13.6,0.4,43.0*
CC(C)(C)NC(=O)C(Cc1ccc([N+](=O)[O-])cc1)N1C(=O)c2ccccc2C1=O (stereo not given),-0.9,14.1,-0.1,-5.7
Cc1cncc2cccc(NC3CCCN(C(=O)[C@H](C)O)C3)c12 (stereo not given in full),-0.2,3.6,-0.5,62.5*
O=C(NCCCc1ccncc1)C1CC12CCN(C(=O)CCOc1ccccc1)CC2 (stereo not given),-0.2,8.2,-0.2,-1.1
O=C(O)CC1C(=O)NN=C2c3ccccc3N=CN21 (stereo not given),-0.3,13.8,0.1,4.9
COc1cc(CN2CCN(c3ccc([N+](=O)[O-])cc3)CC2)cc([N+](=O)[O-])c1O,0.8,32.8,-0.1,-0.5
COc1ccc(OS(=O)(=O)c2cc(OC)ccc2OC)cc1,-0.9,-1.6,-0.1,49.8*
Fc1ccc(-c2cn3nc4c(nc3n2)CCCC4)cc1,-9.6,3.5,-0.1,40.0*
Cc1ccc(C)c(OCc2cc(C(=O)N3CCC(C(N)=O)CC3)no2)c1,1.9,-15.1,0.0,-13.9
OCC1CCCN1c1nc(NCc2cccc(C(F)(F)F)c2)c2ncn(-c3ccccc3)c2n1 (stereo not given),0.6,2.8,0.2,3.6
CN1CCC(N2C[C@@H]3C[C@@H](c4cccc(C(F)(F)F)c4)N4CCC[C@@]34C2=O)CC1,0.3,-7.3,0.0,-0.9
O=C(NNc1nc2ccccc2s1)Nc1ccccc1,-1.2,-2.5,-0.1,-35.9
CCN(CC)C(=O)C1CCCN(c2nc(NC3CC3)c3ncn(-c4ccsc4)c3n2)C1 (stereo not given),-0.6,10.1,-0.1,9.2
COc1ccc(-c2nc(NCCc3ccc(O)cc3)c3ncn(C(C)C)c3n2)cn1,-1.1,4.7,0.0,64.5*
Cc1cc(C)c(OCC(=O)N/N=C/c2ccccc2O)c(C)c1,1.2,-0.2,-0.2,-4.5
O=C1c2cc(F)ccc2NNC12CCCCCC2,0.9,0.0,0.3,-11.8
COc1ccc(-c2cc(=O)oc3c(OC)c(OC)ccc23)cc1,-1.4,-3.3,0.0,55.6*
COc1ccc(-c2nc(N)c3ncn(-c4ccccc4)c3n2)cn1,0.1,-2.7,0.2,-4.4
Cc1sc(NC(=O)c2ccco2)c(C(c2cccnc2)N2CCC(Cc3ccccc3)CC2)c1C (stereo not given),-0.6,3.8,0.1,35.0*
Cn1ccc(C(=O)Nc2nc3c(s2)CCCC3)n1,-10.1,25.8,0.8,46.4*
CCOc1ccc2c(c1)C(C)=CC(C)(C)N2S(=O)(=O)c1ccc(Cl)cc1,-0.1,5.2,-0.1,60.3*
Cc1cc(C)n2c(SCCNCCO)nnc2n1,1.2,27.1,0.0,5.5
Cc1ncn(-c2ccc(Nc3nccc(Nc4cccc(N5CCOCC5)c4)n3)cc2)n1,4.9,0.5,-0.5,63.4*
SMILES,GPR151 activ,MITF inh,FBW7 activator,TEAD-YAP block
N/C(=N\OC(=O)c1ccccc1F)c1ccccn1,-8.5,18.0,0.6,81.7*
COc1ccccc1-c1csc(NC(=O)c2cc(OC)c(OC)c(OC)c2)n1,-0.3,i,-0.1,12.0
O=C1CSC(=O)N1Cc1c(Cl)cccc1Cl,0.1,19.0,2.2*,13.7
OCCN1CCN(CCCN2c3ccccc3Sc3ccc(Cl)cc32)CC1,4.4,18.2,-0.2,2.9
FC(F)(F)C1=Nc2cc(Cl)c(Cl)cc2N=C(c2cccs2)C1,-0.4,-5.7,0.0,36.8*
S=C(NCc1ccco1)N1CCN(Cc2ccccc2)CC1,0.5,0.7,-0.1,-5.3
c1ccc(CCNc2ccc3ncc(-c4ccc5c(c4)OCO5)n3n2)nc1,-0.4,-9.2,0.2,48.0*
O=C(NC1CCCCC1)c1cc2n(n1)C(C(F)(F)F)CC(c1ccc3c(c1)OCO3)N2 (stereo not given),-0.3,25.6,0.1,-0.5
CCCCOC(=O)CSc1nnc(-c2ccc(N(C)C)cc2)o1,1.5,-10.7,-0.1,41.5*
CCOc1cc(/C=C2\N=C(c3ccc(Cl)cc3)OC2=O)cc(Br)c1OC(C)=O,0.6,1.4,0.0,8.1
COc1ccc(-c2cc(N)n(S(=O)(=O)c3cccc4nsnc34)n2)cc1,0.9,0.5,0.0,-4.0
O=C(Cc1cccs1)N/N=C\c1ccccc1[N+](=O)[O-],-1.6,-5.7,0.1,-20.6
CC(C)C(=O)NC(c1ccc(N(C)C)cc1)c1ccc2cccnc2c1O (stereo not given),-0.3,30.8,-1.9,83.5*
COc1ccc2[nH]c(C)cc(=S)c2c1,1.0,6.8,0.0,42.2*
O=C(Nc1ccc(O)cc1)c1sc2ccccc2c1Cl,-2.0,3.1,-0.2,87.0*
O=C(O)CNc1nc2ccccc2s1,-1.7,32.5,1.0,11.3
COC(=O)c1cccc(C(=O)N2CC(=O)N(c3ccccc3C)C(C)C2)c1 (stereo not given),-0.7,-5.3,0.0,3.1
O=C(c1ccccc1Br)N1CCN(c2ccccn2)CC1,2.1,-0.9,0.0,-5.2
Cc1ccc2c(c1)-c1c(cnn1CC(=O)Nc1ccc3c(C)cc(=O)oc3c1)CO2,-0.7,13.3,1.2,49.5*
CCn1c(C2COc3ccccc3O2)nc2ccc(-c3ccncc3)cc21 (stereo not given),-1.0,24.0,-0.1,-14.6
Cn1c(=O)c2ncn(CC(=O)N/N=C/c3cc(Br)ccc3O)c2n(C)c1=O,-0.6,62.7*,-0.5,11.9
COc1cc(C(=O)Nc2ccc3c4c(cccc24)CC3)cc(OC)c1OC,-0.3,10.7,0.0,52.8*
COC(=O)c1ccc2c(c1)C(=O)/C(=C/c1ccc(O)cc1)O2,2.4,-0.3,0.2,52.0*
O=C(Nc1ccc(N2CCCCC2)c(C(=O)O)c1)c1ccco1,-0.5,3.8,-0.1,-6.1
CC(C)(C)OC(=O)N1CCC(c2nc(-c3nc4ccc(-c5ccncc5)cc4[nH]3)cs2)CC1,3.5,-4.6,0.1,93.6*
SMILES,GPR151 activ,MITF inh,FBW7 activator,TEAD-YAP block
CCN(CC)c1ccc(-c2nc3cc(NC(=O)c4ccc(OC)c(OC)c4)ccc3o2)cc1,-1.1,21.4,2.4*,-21.9
CCc1c2c(nc3sc(C(=O)OCc4ccccc4)c(N)c13)CCCCCC2,0.7,-14.1,0.2,-9.3
C=CCOc1ccc(C(Nc2ccccn2)c2ccc3cccnc3c2O)cc1 (stereo not given),0.9,55.3*,-1.0,85.7*
CN(C)c1ncc(/C=C2/C(=O)NC(=O)N(Cc3ccco3)C2=O)cn1,0.5,79.2*,-0.5,-6.9
CNC(=O)c1ccc(-c2cccc(N(C)C)c2)nc1NCC1CC1,0.4,15.7,0.4,-1.3
c1ccc(-n2cnc3c(NC4CC4)nc(-c4ccc(N5CCOCC5)nc4)nc32)cc1,-1.2,10.6,0.6,45.1*
C=CC(=O)Oc1ccc(N2Cc3ccccc3C2=O)cc1,-4.4,0.4,-0.1,14.4
O=C(NCC1CCCO1)c1ccc2c(=O)n(CC3CCCO3)c(SCC(=O)N3CCN(c4ccccc4)CC3)nc2c1 (stereo not given),0.5,8.5,0.1,31.9*
CCOC(=O)C1=C(C)NC2=C(C(=O)C(C(=O)OCC)C(c3ccco3)C2)C1c1ccccc1 (stereo not given),1.0,-11.8,-0.1,0.2

# High-throughput results (PubChem BioAssay)
